From PubChem BioAssay
This is a sample that favours compounds with a hit; in the whole collection about 4.9% have one here.
CSC inhib: cancer stem cell inhibition; cancer stem cell-like cells viability, luminescence; inhibition, % at 7.5 µM; actives 1.1% (n = 300,000); in the data active means inhibition above about 75%; inconclusive means no clear call, values can overlap the other calls; tested in HMLE shEcad cells
Mdm2-MdmX inh: human Mdm2/MdmX binding inhibition; O15151+Q00987; SaOS-2 split-luciferase Mdm2/MdmX complementation, luminescence; inhibition, % at 8 µM; actives 3% (n = 330,000);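 active means inhibition of at least 50% at 8 µM in the primary screen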
Target sequence (O15151 whole entry, looked up): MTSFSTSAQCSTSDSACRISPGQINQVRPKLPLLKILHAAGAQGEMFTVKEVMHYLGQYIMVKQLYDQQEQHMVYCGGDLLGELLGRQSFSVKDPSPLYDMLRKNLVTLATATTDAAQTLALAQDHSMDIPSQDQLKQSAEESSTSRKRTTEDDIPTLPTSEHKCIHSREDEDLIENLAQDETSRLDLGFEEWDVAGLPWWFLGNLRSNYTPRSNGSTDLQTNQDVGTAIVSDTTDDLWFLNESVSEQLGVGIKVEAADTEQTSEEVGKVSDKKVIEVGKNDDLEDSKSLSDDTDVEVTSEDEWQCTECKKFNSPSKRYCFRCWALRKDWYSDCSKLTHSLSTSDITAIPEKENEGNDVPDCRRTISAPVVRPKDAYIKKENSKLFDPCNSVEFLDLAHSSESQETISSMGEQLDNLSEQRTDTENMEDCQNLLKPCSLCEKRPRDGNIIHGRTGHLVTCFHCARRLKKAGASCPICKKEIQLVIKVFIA
Target sequence (Q00987 whole entry, looked up): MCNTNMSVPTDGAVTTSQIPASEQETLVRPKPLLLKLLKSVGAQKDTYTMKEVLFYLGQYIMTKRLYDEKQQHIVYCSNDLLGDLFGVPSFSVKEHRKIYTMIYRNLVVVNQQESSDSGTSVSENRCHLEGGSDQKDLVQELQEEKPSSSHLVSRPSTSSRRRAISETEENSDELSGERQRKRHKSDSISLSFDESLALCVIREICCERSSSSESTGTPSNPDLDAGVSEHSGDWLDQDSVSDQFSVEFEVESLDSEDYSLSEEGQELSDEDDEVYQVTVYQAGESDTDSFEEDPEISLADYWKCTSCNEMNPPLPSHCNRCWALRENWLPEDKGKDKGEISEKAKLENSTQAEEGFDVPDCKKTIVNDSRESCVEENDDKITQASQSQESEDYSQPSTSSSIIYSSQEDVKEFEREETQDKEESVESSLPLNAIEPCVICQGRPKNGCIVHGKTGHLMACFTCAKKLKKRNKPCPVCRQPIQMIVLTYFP
Calb FLC: affects C. albicans growth with fluconazole; C. albicans CaCi-2 (fluconazole-resistant clinical isolate) + fluconazole, Alamar Blue growth, 48 h; growth inhibition, % (test concentration not listed); actives 0.57% (n = 300,000); AID 1979;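 active means growth inhibition above about 58% in most replicates, limit read from the data, passing the limit was not always enough; inconclusive means exactly half the replicates above a set limit; inactive means most replicates below a set limit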;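 further: all wells also contain fluconazole at 8 µg/ml as a sub-toxic cotreatment; 0% = median of DMSO wells and 100% = median of geldanamycin control wells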
Beta apoptosis: beta cell apoptosis inhibition | protection from apoptosis, % (concentration not given with the values) | AID 435005 | INS-1E cytokine-induced death, ATP luminescence, 48 h; percent of positive-control rescue, neutral wells zero | actives 0.8% (n = 300,000);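 active means Every replicate reaches about 75%, or at least half do and their mean reaches it too, limit read from the data; inconclusive means At least half of replicates reach the limit but their mean does not; inactive means Under half of replicates reach the limit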;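 further: 0% = cytokine-treated negative control wells and 100% = positive control rescue; higher means more ATP so stronger rescue from cytokine killing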
PP5 inh: PP5 (human) phosphatase inhibition. inhibition, % at 6.7 µM. P53041. actives 0.18% (n = 320,000). purified PP5c, OMFP substrate fluorescence;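 active means inhibition above the campaign's mean inhibition across all tested compounds plus 3 SD, cut at about 9.5% in these data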;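 further: 0% = DMSO only and 100% = 100 µM cantharidin control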
PP1 counter: PP1-alpha (human) inhibition in PP5 counter-screen; P62136; purified PP1alpha, OMFP fluorescence; inhibition, % at 6.7 µM; actives 0.9% (n = 320,000); AID 2235;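 active means inhibition above the mean inhibition of all tested compounds plus 3 SD, computed separately for each screening campaign, cut at about 15% in these data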
Mdm2-MdmX conf: confirmation of human Mdm2/MdmX interaction inhibitors; AID 489028; inhibition, % at 8 µM; shares compounds with Mdm2-MdmX inh; Mdm2-MdmX binding, luminescent assay; actives 55% (n = 10,000); in the data active means inhibition above about 40%
FLuc counter: full-length luciferase inhibition in Mdm2/MdmX counter-screen; SaOS-2 full-length luciferase counterscreen, luminescence; shares compounds with Mdm2-MdmX inh; AID 504607; actives 77% (n = 6,200); inhibition, % at 8 µM;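 active means mean inhibition at 8 µM reaching about 37%, which flags the compound as non-specific, limit read from the data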;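 further: p53-null SaOS-2 cells with luciferase driven by a doxycycline-inducible promoter; compound on cells about two nights before reading with doxycycline added after day one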
Numbers without * were called inactive; ? = inconclusive; / = not tested or not shown.

SMILES	CSC inhib	Mdm2-MdmX inh	Calb FLC	Beta apoptosis	PP5 inh	PP1 counter	Mdm2-MdmX conf	FLuc counter
CCOC(=O)C1=C(c2ccccc2)NC(=O)NC1c1ccc(O)c(OCC)c1 (stereo not drawn)	-19	12	65	-2	1	-2	/	/
CCOc1ccc(C(=O)Nc2cc(C)c3c(=O)oc4ccccc4c3n2)cc1	1	65*	1	-3	1	0	-21	/
COCCN1CCCC(CNCc2cn(C)nc2-c2ccc(Oc3ccccc3)cc2)C1 (stereo not drawn)	3	71*	-23	4	2	-5	60*	50*
Fc1ccc(Sc2nc(-c3ccccc3)nnc2C(F)(F)F)cc1	/	78*	-4	-12	0	-5	18	/
O=C(NCCN1CCOCC1)NC1(C(F)(F)F)Oc2ccc(Cl)cc2O1 (stereo not drawn)	?	/	9	2	1	6	/	/
CCc1nnc(NC(=O)CSc2nnc3ncccn23)s1	-2	3	4	-6	0	-1	/	/
COc1ccc(-n2c(O)c(C=Nc3ccccc3)c3ccccc3c2=O)cc1OC	-8	80*	1	14	1	-2	11	/
CCCCC(=NCCc1c(C)[nH]c2ccccc12)C1=C(O)CC(c2ccccc2)CC1=O (stereo not drawn)	67	57*	-3	10	1	-2	45*	59*
COc1ccc(/C=C2\SC(=S)N(CCCCCC(=O)Nc3cc(C)on3)C2=O)cc1OC	-6	66*	-1	6	1	-1	13	/
Cc1nnc2c3ccccc3c(Cl)nn12	2	7	-3	-4	4	-2	/	/
O=C(NNc1c2ccccc2nc2ccccc12)C(O)c1ccccc1 (stereo not drawn)	-8	78*	-7	7	1	-1	82*	34
CCOC(=O)c1c(NC(=O)Cc2cccs2)sc(C(=O)NC2CCCCC2)c1C	19	66*	-2	29	0	-3	14	/
N=c1c2ccccc2nnn1-c1ccc(C(F)(F)F)cc1	3	-16	0	9	-1	12	/	/
COc1ccc(CNC(=O)c2c(C)oc3c2C(=O)c2ccccc2C3=O)cc1	100*	81*	-15	109*	2	-4	84*	54*
Cc1cccc(/C=C2/Sc3ccc(C(=O)NCCN4CCCC4)cc3NC2=O)c1	6	72*	12	-3	4	7	13	/
CC[C@@]12C(=O)N(c3cccc(Br)c3)C(=O)N1[C@H](c1ccc(Cl)cc1)[C@@H]1C(=O)N(C3CCCCC3)C(=O)[C@@H]12	23	1	-6	/	7	9	/	/
CN(C)C(CNC(=S)Nc1cccc(Cl)c1)c1ccccc1 (stereo not drawn)	-8	7	-13	-1	-3	0	/	/
CC[C@]12c3[nH]c4ccc(Cl)cc4c3CCN1C(=O)[C@@H](CC(=O)NCC13CC4CC(CC(C4)C1)C3)C[C@@H]2C(=O)N1CCN(C(=O)c2ccco2)CC1	/	87*	/	/	/	/	41*	38*
COc1ccc2c(c1)CC/C2=N\OC(=O)c1ccccc1C	-1	100*	5	/	1	2	35	22
Cc1ccc(S(=O)(=O)Nc2cccc3c2O[C@H](CN(C)Cc2ccc(-c4ccccc4)cc2)[C@@H](C)CN([C@H](C)CO)C3=O)cc1	/	53*	/	-11	/	/	17	/
Cc1cc(N2C(=O)C3C4CC(c5ccccc5)C(C4)C3C2=O)no1 (stereo not drawn)	-4	4	-8	-6	2	-4	/	/
CCc1ccc(NC(=O)C(CC)Sc2nc3cc4c(cc3c(=O)n2Cc2ccco2)OCO4)cc1 (stereo not drawn)	?	81*	-5	67	5	0	9	/
CNC(=O)CN(c1ccc(C23CC4CC(CC(C4)C2)C3)cc1)S(C)(=O)=O	51	-3	?	4	0	0	/	/
COc1ccc(CNC(=O)CCCCCNc2nc(=S)[nH]c3ccccc23)cc1	12	21	8	-5	3	-2	/	/
COc1ccc(N(CC(=O)Nc2ccccc2C(F)(F)F)C2=NC3CS(=O)(=O)CC3S2)cc1 (stereo not drawn)	-2	-2	-6	-22	3	-3	/	/
SMILES	CSC inhib	Mdm2-MdmX inh	Calb FLC	Beta apoptosis	PP5 inh	PP1 counter	Mdm2-MdmX conf	FLuc counter
O=C(Nc1ccc(-c2csc(Nc3ccc(Cl)cc3)n2)cc1)c1ccccc1	-3	-15	/	3	/	/	/	/
Cc1ccc(S(C)(=O)=N/C=C2\C(=O)c3sccc3N(C)S2(=O)=O)cc1 (stereo not drawn)	-8	-3	7	-4	1	-3	/	/
Cn1cccc1/C=N/NC(=O)c1cccc(OC(F)(F)C(F)F)c1	15	-7	-10	6	4	-5	/	/
c1ccc(/N=C2\N=C(Nc3ccccn3)c3ccccc32)nc1	52	72*	1	103*	1	-2	5	/
Cc1oc(/N=C/c2cccc3ccccc23)c(C#N)c1C	-9	7	1	-1	-3	4	/	/
CC[C@@H](C)[C@@H](C(=O)N1CCN(C(=O)OC(C)(C)C)CC1)n1cc(CCCN=C(NC(=O)OC(C)(C)C)NC(=O)OC(C)(C)C)nn1	-2	16	-7	-6	2	0	/	/
O=C(Nc1ccc(Cl)c(S(=O)(=O)N2CCCC2)c1)c1cc(=O)[nH]c2ccccc12	2	52*	/	-3	/	/	10	/
CCN1CCN(C(=O)CN(c2ccc(F)c(Cl)c2)S(C)(=O)=O)CC1	-33	-11	-2	-1	-1	-4	/	/
COc1ccc(-c2ccc(C#N)c(SCC(=O)Nc3sc4c(c3C#N)CCC4)n2)cc1OC	53	97*	1	58	-2	-3	63*	102*
Cc1ccc(-c2nn(-c3ccccc3)cc2NC(=O)CCl)cc1	28	66*	-26	-2	4	1	7	/
CCOc1ccc(N(CC(=O)NCCc2ccccc2)C(=O)CCC(=O)Nc2nccs2)cc1	-8	2	1	-3	2	2	/	/
O=C(Cc1cccs1)NNC(=S)NCc1ccc(Cl)cc1	0	0	1	1	2	0	/	/
Cc1cc(C(=O)CN2C(=O)c3ccccc3S2(=O)=O)c(C)n1-c1ccccc1	-7	57*	-8	0	2	7	32	/
Cc1nnc2ccc(-c3cccc(NS(=O)(=O)c4ccccc4Cl)c3)nn12	13	56*	9	5	-1	0	57*	55*
Cc1ccc(S(=O)(=O)N2CCN(C(=O)c3ccc4nc[nH]c4c3)CC2)cc1	-7	1	1	-9	-1	-5	/	/
CCCCCCCC(=O)Nc1ccc(C(=O)N/N=C/c2cccc([N+](=O)[O-])c2)cc1	14	88*	-1	95*	2	3	19	/
COCCCNC(=O)C(=O)Nc1ccc2c(c1)N(S(=O)(=O)c1cccs1)CCC2	/	45	3	15	3	-3	/	/
COc1cc(/C=N/NC(=O)c2sc3nc(C)cc(C)c3c2N)ccc1O	15	73*	47	25	1	-4	52*	64*
